Here are results for 16 molecules from PubChem BioAssay (NCI).

About 83,000 compounds went through this panel and 20% of them were active in at least one assay; those are over-represented in the sample as a whole.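 96-well plates, one dose, 48 hours. Percent growth reported; active if below 10.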 A number with no mark means an inactive call. The source made the active and inactive calls.

This assay relates to MDA-MB-468 breast. Briefly: NCI-60 one-dose screen, 48 h (100 = growth as untreated, 0 = no growth, -100 = all killed). The settings on record: 10 µM unless noted.
Turning to `COc1ccc2nc3cc(Cl)ccc3c(NCCCNC(C)=O)c2c1`, the growth is 39.5%.
Under `CCCc1cc(=O)oc2c(C(=O)CC(C)C)c(O)c(CC=C(C)C)c(O)c12` stands 1.81% (active); under `Cc1ccc(CCC(=O)Nc2ncc(Cc3cc(Cl)ccc3Cl)s2)o1`, 7.55% (active).
As for `COC(=O)/C=C1\S/C(=N\Nc2ccc([N+](=O)[O-])cc2[N+](=O)[O-])N(C2CCCCC2)C1=O`, the growth is 45.1%.
As for `CC(=O)N1CC(Nc2ccc(OC(F)(F)F)cc2)=CC1=O`, the growth is 13.8%.
Under `COc1cc(C2CC(c3cccc(Nc4ccnc5cc(Cl)ccc45)c3)=NN2C=O)cc(OC)c1OC` (stereo unspecified) stands -37.1% (active); under `C#Cc1ccccc1NC(=O)c1sc2nc3c(cc2c1N)CCCCC3`, 119%; under `C#Cc1cccc(NC(=O)c2cccc(NC(=O)CCl)c2)c1`, -52.7% [8.25 µM] (active).
Under `O=c1cc(-c2ccccc2)nc2cc(-c3ccco3)[nH]n12` stands -1.48% (active); under `COc1ccc2c(c1)/C(=N/c1n[nH]c(=S)s1)C(=O)N2`, 17.1%.
Take `O=C1/C(=C/c2cccc(Br)c2)COc2ccc(O)c(O)c21`: the growth is -47.5% (active).
The value for `COc1ccc(NC(=O)c2cccc(C3CCc4c(cc(OC)c(OC)c4OC)O3)c2)cc1` (stereo unspecified) was 22%; that for `O/N=C/c1ccc(O)cc1O` was 121%; that for `O=c1c2cc(F)ccc2sc2c(N3CCCCC3)nc3ccccc3c12` was 95.6%.
Under `COc1ccc(/C=C(\C#N)c2ccccc2)cc1` stands 91.2%; under `NCC(O)C(O)C(O)C(O)CO` (stereo unspecified), 98.7%.
